# Compounds without any hit were thinned out: in the full panel of roughly 83,000, 20% have a hit.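 Assay: single dose, 48 h. Readout: percent growth (0 = no net growth; negative = cell death). Active: <10.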 A number with no mark means an inactive call. Activity calls are given as the source filed them.
# Assays:
# Assay in all cases: NCI-60 one-dose screen, 48 h (100 = growth as untreated, 0 = no growth, -100 = all killed)
# Conditions in all cases: 10 µM unless noted
# SK-MEL-2 melanoma = tested on: SK-MEL-2 melanoma
# EKVX NSCLC = tested on: EKVX NSCLC
# SN12C renal = tested on: SN12C renal
# UO-31 renal = tested on: UO-31 renal
# TK-10 renal = tested on: TK-10 renal
# ACHN renal = tested on: ACHN renal
# CAKI-1 renal = tested on: CAKI-1 renal
# A498 renal = tested on: A498 renal
# CCRF-CEM leukemia = tested on: CCRF-CEM leukemia
# MOLT-4 leukemia = tested on: MOLT-4 leukemia
# SR leukemia = tested on: SR leukemia
# RPMI-8226 leukemia = tested on: RPMI-8226 leukemia
# OVCAR-8 ovarian = tested on: OVCAR-8 ovarian
# OVCAR-5 ovarian = tested on: OVCAR-5 ovarian
# OVCAR-4 ovarian = tested on: OVCAR-4 ovarian
# SK-OV-3 ovarian = tested on: SK-OV-3 ovarian
# IGROV1 ovarian = tested on: IGROV1 ovarian
# OVCAR-3 ovarian = tested on: OVCAR-3 ovarian
# HS 578T breast = tested on: HS 578T breast
# NCI/ADR-RES ovarian = tested on: NCI/ADR-RES ovarian
Structure (SMILES),growth (SK-MEL-2 melanoma),growth (EKVX NSCLC),growth (SN12C renal),growth (UO-31 renal),growth (TK-10 renal),growth (ACHN renal),growth (CAKI-1 renal),growth (A498 renal),growth (CCRF-CEM leukemia),growth (MOLT-4 leukemia),growth (SR leukemia),growth (RPMI-8226 leukemia),growth (OVCAR-8 ovarian),growth (OVCAR-5 ovarian) [%],growth (OVCAR-4 ovarian) [%],growth (SK-OV-3 ovarian) [%],growth (IGROV1 ovarian),growth (OVCAR-3 ovarian),growth (HS 578T breast),growth (NCI/ADR-RES ovarian)
Cc1cc(=O)oc2cc(Oc3nc(-c4ccccc4)cn4c(-c5ccccc5)cnc34)ccc12,51.9%,66.8%,67.6%,40.8%,80.5%,48.6%,85.2%,9.88% (active),77.6%,58.5%,54.5%,51%,61.6%,105,60.7,63.1,83.7%,76.6%,58.6%,45.4%
O=C1/C(=C/c2ccc(-c3ccc(Cl)cc3)o2)SC(=S)N1CCc1ccc(O)cc1,58.5%,80.5%,63%,28.5%,51.1%,65.3%,20.4%,58.9%,13.5%,15.3%,24.5%,55.5%,16.4%,75.2,25.6,44.8,31.8%,24.1%,36.6%,77.3%
C[C@H]1c2ccccc2CN1CCCOc1cc2c(cc1OCC1CC1)C1(CCCC1)C(N)=N2,54%,72.8%,67.6%,29.3%,92.7%,69%,18.5%,32.5%,54.6%,36.4%,13.8%,17.6%,65.9%,70.5,48.8,90.2,54.8%,76.9%,56%,68%
COC12C=C/C(=C(/C(=O)OCc3ccccn3)C(=O)CCCCCCCCC3(OC)C=C/C(=C(/C(=O)OCc4ccccn4)C(=O)CCCCCCCC1)O3)O2,10.8%,-9.9% (active),-22.2% (active),-45.7% (active),4.32% (active),-14.9% (active),-4.53% (active),-86.3% (active),0.645% (active),0.868% (active),-9.81% (active),-14.8% (active),16.8%,34.9,28.8,46.3,-39.1% (active),-36.3% (active),49.7%,7.96% (active)
Clc1ccc2c(NCCCn3cnc4c(N5CCCC5)nc(Cl)nc43)ccnc2c1,89.6%,96.4%,94.3%,77.4%,102%,91.8%,90.8%,94.4%,104%,92.3%,84.2%,115%,103%,101,100,88.2,89%,101%,104%,93.3%
CCOC(=O)C1=CCC(n2cc(F)c(=O)[nH]c2=O)O1 (stereo not given),103%,118%,104%,87.8%,110%,103%,102%,99.9%,97.4%,92.9%,99.8%,105%,97%,119,130,121,126%,92.5%,116%,106%
COc1ccc(-c2cn(Cc3ccc4c(Br)cc(Br)c(O)c4n3)nn2)cc1,101%,84.2%,100%,-92.3% (active),91.3%,-68.7% (active),61.6%,99.6%,73.9%,87%,-23.1% (active),67.2%,88.7%,95.6,96.2,108,56.6%,73.2%,109%,102%
O=C(CNc1ncco1)Nc1ccc(S(=O)(=O)c2ccc(NC(=O)CNc3ncco3)cc2)cc1,-6.97% (active),50.4%,8.32% (active),41.1%,54.4%,30.5%,-51.6% (active),100%,0.572% (active),5.92% (active),-0.678% (active),11.2%,-80.7% (active),28.5,17.5,76.1,-10.3% (active),104%,-4.97% (active),-12.5% (active)
COC(CCP(=O)(c1ccccc1)c1ccccc1)(C(=O)c1ccccc1)c1ccccc1 (stereo not given),34.7%,59.2%,96.7%,33.4%,81.1%,71.5%,87.1%,83.4%,35.4%,18.3%,-8.14% (active),4.88% (active),77%,84.1,61.3,83.5,-19.4% (active),77.1%,83.5%,57.7%
CC1(C)C2=C(C(=O)N1Cc1ccccc1)C(c1ccco1)N(C(=O)C1CCC1)CCN2 (stereo not given),94.3%,97.4%,93.4%,90.5%,93.9%,111%,91.9%,113%,105%,102%,94.9%,106%,115%,95.6,97.1,103,103%,107%,121%,100%
O=C(/C=C/C12c3ccccc3C(c3ccccc31)C1C(=O)NC(=O)C12)c1cccs1 (stereo not given),38.5%,50.3%,36.4%,42.6%,48.7%,45.8%,52.2%,46.9%,0.0532% (active),10.5%,20.3%,1.76% (active),18.4%,48,60,59.1,37%,-0.389% (active),36.2%,26.6%
C(CCCSC1=NCCN1)CCSC1=NCCN1,122%,109%,103%,80.3%,122%,100%,101%,103%,101%,102%,95.9%,107%,98.4%,89.8,98.2,112,101%,107%,104%,94.4%
Cc1ccc(-c2nnc(SCc3nc(N)nc(Nc4ccccc4F)n3)n2-c2ccccc2)cc1,95.4%,94.2%,95.6%,70.4%,100%,92%,85.2%,55.3%,90.2%,70.2%,92.4%,83.7%,88%,95.9,86.7,102,81.4%,102%,87.1%,98.2%
Clc1ccc(C2=Nn3c(nnc3-c3cc(Cl)cc(Cl)c3Cl)SC2)cc1,80.3%,70.6%,88.4%,51.6%,87.4%,58.2%,78.7%,55.9%,36.1%,26.7%,2.55% (active),42.8%,71.8%,19.3,74.9,50.4,22.7%,8.59% (active),20.9%,5.52% (active)
CCCCCN(CCCCC)CC(O)c1c(Cl)ccc2ccccc12 (stereo not given),93.4%,62.5%,70.2%,37.2%,98.1%,54.7%,60%,68.3%,67.2%,54%,32.9%,66.2%,87.5%,65.8,79.5,93.6,63%,90.7%,80%,77.8%
